This note sets out measurements from PubChem BioAssay AID1851 (National Center for Advancing Translational Sciences (NCATS), 2009).

Several values for one entry are separate records, joined by “and”; a condition that tells them apart may be missing. Identical values can stand only once. Out of some 16,000 compounds screened, about 5,100 (32%) were called active. Inconclusive results (about 25%) are left out. This is one part of the list. A number with no mark means an inactive call. Calls follow the shape of the dose curve; as a rule, active = well fitted curve in the direction sought with a large enough effect; inconclusive = small, poorly fitted or top-dose-only effect, or effect the other way; inactive = no such curve, though single readings can be large or run the other way.
% is scaled to controls: 0 for no effect and ±100 for the full control effect.

Sequence of Cytochrome P450 3A4 (Homo sapiens) (P08684 whole entry, looked up): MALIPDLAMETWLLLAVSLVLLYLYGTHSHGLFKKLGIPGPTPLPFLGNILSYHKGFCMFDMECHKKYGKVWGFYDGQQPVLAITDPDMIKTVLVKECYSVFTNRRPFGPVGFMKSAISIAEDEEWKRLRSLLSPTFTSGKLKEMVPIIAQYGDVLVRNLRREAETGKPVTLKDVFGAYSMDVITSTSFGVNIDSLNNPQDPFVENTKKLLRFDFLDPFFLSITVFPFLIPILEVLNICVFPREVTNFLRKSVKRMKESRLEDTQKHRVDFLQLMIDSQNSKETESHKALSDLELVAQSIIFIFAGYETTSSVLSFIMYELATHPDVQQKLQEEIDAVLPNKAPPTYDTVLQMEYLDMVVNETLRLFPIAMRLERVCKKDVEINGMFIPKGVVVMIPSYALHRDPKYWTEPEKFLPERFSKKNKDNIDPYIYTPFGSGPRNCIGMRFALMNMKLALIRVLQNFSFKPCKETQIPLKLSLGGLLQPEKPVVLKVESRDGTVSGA

This test addresses Cytochrome P450 3A4 (Homo sapiens) (UniProt P08684). In words: Cytochrome panel assay with activity outcomes. As to conditions: recombinant CYP, pro-luciferin dealkylation, luminescence, p450-cyp3a4; series mostly up to 57.1 µM; activity, negative = inhibition: at the top concentration.
As to `C/C(=N\N1CCN(C2c3ccccc3-c3ccccc32)CC1)c1cccnc1`, the AC50 (in general, the midpoint of the concentration-response curve, whichever way the signal moves) is 2.82 µM (active).

Regarding `COCc1nnc(NC(=O)c2ccc(S(=O)(=O)N3CCCCCC3)cc2)o1`, the “activity, negative = inhibition” value was -17.3%.

For `Cn1c(/C(C#N)=C(\O)c2ccc(S(=O)(=O)N3CCCCC3)cc2)nc2ccccc21`, the AC50 was 14.1 µM (active).

Consider `COc1ccccc1OCCN1C(=O)S/C(=C\c2ccco2)C1=O`, for which the half-maximal activity concentration (AC50) was 14.1 µM (active).

Turning to `CC(C)CNC(=O)c1ccc(COc2ccc(Cl)cc2Cl)o1`, the AC50 is 20 µM (active).

Take `O=C(COC(=O)c1cccnc1Nc1cccc(C(F)(F)F)c1)NCc1ccc2c(c1)OCO2`: the AC50 was 0.501 µM (active).

As for `c1ccc(CNc2ncncc2-c2ccc3c(c2)OCO3)cc1`, the concentration at half-maximal activity (AC50) is 0.501 µM (active).

On to `CO[C@@H]1COC(=O)[C@@H](CCSC)NC(=O)C/C=C\[C@@H](C)COC(=O)[C@H](C)NC(=O)C/C=C\[C@H]1C`, for which the activity, negative = inhibition was -17.8% [at 11.4 µM].

As to `CN(Cc1cnc2nc(N)nc(N)c2n1)c1ccc(C(=O)N[C@@H](CCC(=O)O)C(=O)O)cc1`, the “activity, negative = inhibition” value is -19.3%.

Consider `OCCn1cnc2c(SCc3ccccc3)ncnc21`, for which the activity, negative = inhibition is -4.24% [at 11.4 µM].

In the case of `COC(=O)[C@@]1(Cc2ccccc2)[C@H]2c3cc(C(=O)N4CCCC4)n(Cc4ccccn4)c3C[C@H]2CN1C(=O)c1ccccc1`, the concentration at half-maximal activity (AC50) was 2 µM (active).

Regarding `CO[C@@H]1COC(=O)CC=C[C@@H](C)[C@@H]2C=C[C@@H](O)[C@@H](COC(=O)C/C=C\[C@H]1C)O2`, the activity, negative = inhibition was -26.7% [at 11.4 µM].

In the case of `COc1ccc(C(=O)N2CCC[C@@]3(CCN(Cc4cc(C(F)(F)F)cc(C(F)(F)F)c4)C3)C2)cc1`, the concentration at half-maximal activity (AC50) is 3.16 µM (active).

As for `O=C1CCC(c2ccccc2)(c2ccccc2)CC1`, the “activity, negative = inhibition” value is 10.5% [at 11.4 µM].

In the case of `C/C(=N/NS(=O)(=O)c1ccc(C)cc1)c1cccc(NC(=O)c2cccc(Cl)c2)c1`, the AC50 was 1.41 µM (active).

With `CCN(CC)CCCNC(=O)CC1Sc2ccccc2NC1=O` (centres undefined), the “activity, negative = inhibition” value is 6.35%.

In the case of `Cn1cc(-c2nc3cncnc3n(Cc3ccc(F)cc3)c2=O)c2ccccc21`, the “activity, negative = inhibition” value was -13.8%.

As to `CC(C)CO/N=C1/C[C@@H](O)[C@@H](O)[C@@H]2[C@@H]3C(=O)N(C[C@@H]4CCCO4)C(=O)[C@H]3CC[C@H]12`, the activity, negative = inhibition is -0.365% [at 11.4 µM].

Take `CO[C@@H]1COC(=O)[C@H](Cc2ccccc2)NC(=O)C/C=C\[C@@H](C)[C@H](OC)COC(=O)[C@@H](C)NC(=O)C/C=C\[C@H]1C`: the activity, negative = inhibition was -25.2% [at 11.4 µM] and -29.9% [at 11.4 µM].

`c1ccc(SC(Sc2ccccc2)c2ccc3c(c2)OCO3)cc1`: the AC50 was 2.51 µM (active).

As for `COc1ccc(NCc2nnc(SCc3ccccc3)n2-c2ccc(OC)cc2)cc1`, the AC50 is 5.01 µM (active).

In the case of `O=c1c(-c2cccs2)nc2cncnc2n1Cc1ccccc1`, the AC50 is 6.31 µM (active).

For the molecule `CC(C)=CCc1c2c(c3occ(-c4ccc(O)c(O)c4)c(=O)c3c1O)C=CC(C)(C)O2`, the activity, negative = inhibition is 0.0575% [at 11.4 µM].

For `CN1CCN(c2ncc3nc(CCc4ccccc4)c(=O)n(Cc4ccc(F)cc4)c3n2)CC1`, the half-maximal activity concentration (AC50) is 5.01 µM (active).

For the molecule `COc1ccc(C(C(=O)NC2CCCC2)N(Cc2ccc(F)cc2)C(=O)c2ccn[nH]2)cc1OC` (centres undefined), the half-maximal activity concentration (AC50) was 3.98 µM (active).

Turning to `c1ncc(-c2ccc3c(c2)OCO3)c(NCCc2cnc[nH]2)n1`, the AC50 is 0.794 µM (active).

`CCCCCCCCCCCCCCC/C=C\[C@H](O)[C@@H](NC(=O)CCCCCCCCCCCCC)OC` (tested in a mixture with another compound): the “activity, negative = inhibition” value is 15.6%.

Consider `COc1cccc([C@H]2Oc3ccc(OC)cc3/C(=N\O[C@@H](C)c3cn([C@H](CO)Cc4ccccc4)nn3)[C@@H]2O)c1`, for which the AC50 is 3.16 µM (active) and 3.98 µM (active).

`CN(C)CCNc1oc(COc2ccc(Cl)cc2Cl)nc1C#N`: the “activity, negative = inhibition” value is -24.5%.

Consider `Cc1ccc(C(=O)C(OC(=O)CCC(=O)Nc2cccc(C)c2)c2ccccc2)cc1` (centres undefined), for which the AC50 is 25.1 µM (active).

In the case of `Cc1ccc2cc(C(=O)O)c(C)nc2c1`, the “activity, negative = inhibition” value was 10.8%.

`NC(=O)C1=CN([C@@H]2O[C@@H](COP(=O)(O)OP(=O)(O)OC[C@@H]3O[C@H](n4cnc5c(N)ncnc54)[C@@H](OP(=O)(O)O)[C@@H]3O)[C@H](O)[C@@H]2O)C=CC1`: the “activity, negative = inhibition” value was 0.506%.

For `O=C(c1cccc(F)c1)N1CCC2(CCCN(C(c3ccccc3)c3ccccc3)C2)CC1`, the “activity, negative = inhibition” value is -29.9%.

Turning to `CCOc1nc(NC(C)C)nc(NC(C)C)n1`, the “activity, negative = inhibition” value was -2.02%.

As for `Cc1ccc(Cn2nc(C)c(NC(=O)c3cc(-c4ccco4)on3)c2C)cc1`, the AC50 was 2.24 µM (active).

Regarding `CN(C)CCO[C@](C)(c1ccccc1)c1ccccn1`, the AC50 entry was “inactive”.

Take `CCSc1nnc(NC(=O)COc2ccc3ccccc3c2)s1`: the activity, negative = inhibition was -4.8% [at 2.29 µM].

`N=C(C[C@@H](O)COc1ccccc1-c1ccccc1)N1CCCCC1`: the “activity, negative = inhibition” value was -25.3%.

Regarding `CN(C)Cc1ccccc1-c1nccc(NC2CC2)n1`, the concentration at half-maximal activity (AC50) is 15.8 µM (active).

For the molecule `CC(=O)C1=NOC(CNC(=O)c2c(-c3ccccc3Cl)noc2C)C1` (centres undefined), the AC50 is 15.8 µM (active).

As to `Cn1nnnc1SCC(=O)Nc1ccccc1[N+](=O)[O-]`, the “activity, negative = inhibition” value was 6.06%.

For the molecule `O=c1c(-c2ccccc2)c(O)c2cccc3c2n1CCC3`, the “activity, negative = inhibition” value was -13.8%.

As for `CCn1c(SCC(=O)OC)nnc1C1CCCCC1`, the “activity, negative = inhibition” value was -11.2%.

In the case of `CC(C)CC(=O)N[C@H](C(=O)N[C@H](C(=O)N[C@@H](CC(C)C)[C@H](O)CC(=O)N[C@@H](C)C(=O)N[C@@H](CC(C)C)[C@H](O)CC(=O)O)C(C)C)C(C)C`, the activity, negative = inhibition is -8.61% [at 25.6 µM].

For `Clc1ccc(-c2nnc(-c3ccccc3)c(N3CCSCC3)n2)cc1`, the “activity, negative = inhibition” value is -23.1%.

For the molecule `C=CC[C@@H]1C=C[C@H](O/N=C2\c3cc(OC)ccc3O[C@H](c3cccc(OC)c3)[C@H]2O)[C@H](CO)O1`, the activity, negative = inhibition was -80.3% [at 11.4 µM].

Turning to `CCOC(=O)N1CCN(C(=O)CSCc2ccc(Cl)cc2)CC1`, the AC50 was 4.47 µM (active).

Consider `O=C(NNC(=O)c1cc(-c2ccc(Cl)c(Cl)c2)nc2ccccc12)Nc1ccccc1`, for which the activity, negative = inhibition is -6.22% [at 2.29 µM].

Turning to `NS(=O)(=O)c1ccc(N=Nc2c(O)c(C(=O)O)cc3ccccc23)cc1`, the activity, negative = inhibition was -2.48% [at 11.4 µM].

As for `CCCCCCCC/C=C\CCCCCCCC(=O)NCCc1ccc(O)c(O)c1`, the AC50 is 3.16 µM (active).

Turning to `O=c1c(-c2cc(F)cc(F)c2)nc2cnc(N3CCOCC3)nc2n1-c1ccccc1`, the “activity, negative = inhibition” value is -17.5%.

As to `CSc1nc(-c2ccc(C)cc2)[nH]c1S(=O)(=O)c1ccccc1`, the AC50 is 28.2 µM (active).

With `CN1CCN(c2ccc([N+](=O)[O-])cc2S(=O)(=O)N2CCOCC2)CC1`, the “activity, negative = inhibition” value is -14.4%.

Regarding `COc1ccc(C(O)c2nccn2Cc2ccccc2)cc1` (centres undefined), the activity, negative = inhibition was -29.5% [at 11.4 µM].

For the molecule `Nc1cc(S(=O)(=O)O)cc2ccc(S(=O)(=O)O)cc12`, the activity, negative = inhibition is -1.64% [at 11.4 µM].

Take `Cc1ccccc1-c1ccc2ncnc(NC3CC3)c2c1`: the AC50 is 3.16 µM (active).

On to `CCCCS(=O)(=O)NC1=NCN(Cc2ccco2)CN1`, for which the “activity, negative = inhibition” value is -13.9%.

With `CC1=NN(c2ccccc2)C(=O)[C@@H]1N=Nc1ccc(S(N)(=O)=O)cc1`, the “activity, negative = inhibition” value was -5.5% [at 11.4 µM].

For the molecule `NCCCc1c(-c2ccccc2)nc(N)[nH]c1=O`, the activity, negative = inhibition was 1.03% [at 11.4 µM].

With `COc1ccc(-c2nc3cnc(N4CCOCC4)nc3n(CCC#N)c2=O)cc1`, the “activity, negative = inhibition” value was 5.32%.

In the case of `CCNc1ncc2nc(-c3ccc(F)cc3)c(=O)n(CCOC)c2n1`, the “activity, negative = inhibition” value is 13.3%.

Take `CC(C)Cn1cnc2c(Sc3c([N+](=O)[O-])ncn3C)nc(N)nc21`: the activity, negative = inhibition is -7.97% [at 11.4 µM].

Turning to `C/C(=C\c1ccc(Cl)cc1)C(C)(C)C(=O)O`, the activity, negative = inhibition was -11.2% [at 11.4 µM].

On to `COc1ccccc1-c1ccc2ncnc(Nc3ccccc3)c2c1`, for which the AC50 was 12.6 µM (active).

Regarding `COC(=O)C1CCC(C)(C(=O)Nc2ccccc2)C1(C)C` (centres undefined), the activity, negative = inhibition is -9.58% [at 11.4 µM].

`N[C@H](C(=O)O)[C@H](OCc1ccccc1)C(=O)O`: the “activity, negative = inhibition” value was 7.73%.

For `FC(F)(F)c1nc(-c2ccncc2)ncc1-c1nnnn1-c1ccccc1`, the concentration at half-maximal activity (AC50) was 5.62 µM (active).

Take `Cc1ccc(-n2c(N)c(C(=O)NCc3ccco3)sc2=S)cc1`: the concentration at half-maximal activity (AC50) is 25.1 µM (active).

In the case of `Cc1ccccc1CSc1nccn1-c1ccccc1`, the AC50 was 5.01 µM (active).

Turning to `CN(C)c1ccc(-c2nc(N(C)Cc3ccco3)c3ccccc3n2)cc1`, the AC50 is 10 µM (active).

Turning to `COc1ccccc1CN1CCCC2(CCN(C(=O)c3ccncc3)CC2)C1`, the half-maximal activity concentration (AC50) was 6.31 µM (active).

With `CCOC(=O)CCN1C(=O)[C@H]2[C@H]3[C@H](O)[C@H](O)C/C(=N/OC/C=C(\C)CCC=C(C)C)[C@H]3CC[C@@H]2C1=O`, the activity, negative = inhibition is -16.7% [at 11.4 µM].

Consider `COCCNC(=O)CSc1nc2ccc(N3CCOCC3)cc2c(=O)n1Cc1ccc(OC)cc1`, for which the AC50 is 5.01 µM (active).

Turning to `Nc1ccc(S(=O)(=O)Nc2nccs2)cc1`, the activity, negative = inhibition was -15.7% [at 25.6 µM].

`CCCCNC(=O)Cc1coc2ccc3ccccc3c12`: the half-maximal activity concentration (AC50) is 4.47 µM (active).

Take `CO[C@@H]1COC(=O)C/C=C\[C@H](C)[C@@H](NS(=O)(=O)c2ccc(C)cc2)COC(=O)C/C=C\[C@@H]1C`: the half-maximal activity concentration (AC50) was 3.98 µM (active) and 3.16 µM (active).

For `COc1ccccc1NC(=O)N1CCCC1C(=O)NCc1ccc2c(c1)OCO2` (centres undefined), the AC50 was 0.355 µM (active).

For the molecule `CCCCC#Cc1nc(NC)c2ncn([C@@H]3O[C@@H](CO)[C@H](O)[C@H]3O)c2n1`, the “activity, negative = inhibition” value was -29%.

As for `Cc1ncc2c(c1O)COP(=O)(O)OC2`, the “activity, negative = inhibition” value was 2.6%.
